Data from PubChem BioAssay (NCATS).
Several values for one entry are separate records, joined by “and”; a condition that tells them apart may be missing. Equal values may be shown once. Records with an inconclusive call do not appear. Entries that show only a call come without a potency. Some compounds were tested as several samples or in several runs, with calls that do not always agree. Activity calls are given as the source filed them. Unless noted, the call rests on the fitted dose curve; in most records, active means well fitted curve in the direction sought with a large enough effect; inconclusive means small, poorly fitted or top-dose-only effect, or another doubt; inactive means no such curve, though single readings can be large; an effect the other way counts as inactive or inconclusive.

Tests used:
[1] = biological target: Thioredoxin reductase 1, cytoplasmic (Rattus norvegicus) (UniProt O89049); assay: qHTS Assay for Substrates of Mammalian Selenoprotein Thioredoxin Reductase 1 (TrxR1) (AID 488772);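 further: series mostly up to about 57 µM; a drop in NADPH fluorescence below the no-compound background marks a TrxR1 substrate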
Procedure, shortened: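 In this dual-purpose format, potential substrates are identified from the first fluorescence read after selenite addition, not from the 8-minute delta. Rat enzyme is preincubated with NADPH and then with compound at ~22 deg C.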

[2] = biological target: Thioredoxin reductase 1, cytoplasmic (Rattus norvegicus) (UniProt O89049); assay: qHTS Assay for Inhibitors of Mammalian Selenoprotein Thioredoxin Reductase 1 (TrxR1) (AID 488773); conditions: Potency: inhibition; further: nearly all actives have a fitted effect of over 40% in size; further: potency means the concentration at half of the fitted maximal effect
Procedure, shortened: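 Inhibition is scored from the loss of NADPH fluorescence between first and last reads of an 8-min kinetic run. Selenite (400 uM) was the substrate, added after 15 min compound preincubation at room temperature.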

[3] = biological target: Flap endonuclease 1 (Homo sapiens) (UniProt P39748); assay: qHTS Validation Assay for the Inhibitors of Human Flap endonuclease 1 (FEN1) (AID 488816); further: potency means the concentration at half of the fitted maximal effect
Procedure, shortened: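 Enzyme reagent 10 nM; cpds pinned; 15 min RT preinc.; substrate 50 nM final; reads t=0 and 15 min; no-enzyme buffer wells as neg. control; normalized data, 4-parameter Hill fit.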

[4] = biological target: M-phase phosphoprotein 8 (Homo sapiens) (UniProt Q99549); assay: qHTS Validation Assay for Inhibitors for MPP8 Chromodomain Interactions with Methylated Histone Tails (AID 488949); further: nearly all actives have a fitted effect of over 55% in size; further: potency means the concentration at half of the fitted maximal effect
Procedure, shortened: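 MPP8 (50 nM) was preincubated with biotinylated H3(1-18)K9me3 peptide (50 nM) in PBS pH 7.4, 0.01% Tween-20 for 30 min at room temperature, then with compounds for 30 min; binding was detected by AlphaScreen.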

[5] = biological target: Chromobox protein homolog 1 (Homo sapiens) (UniProt P83916); assay: qHTS Validation Assay for Inhibitors of HP1-beta Chromodomain Interactions with Methylated Histone Tails (AID 488953); further: nearly all actives have a fitted effect of over 50% in size; further: potency means the concentration at half of the fitted maximal effect
Procedure, shortened: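 Disruption of preformed HP1-beta:H3K9me3 peptide complexes (both 50 nM, PBS pH 7.4 with 0.01% Tween-20) is measured by AlphaScreen after 30 min compound exposure at room temperature, using streptavidin donor and nickel chelate acceptor beads at 10 ug/mL final.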

[6] = biological target: Methanococcus maripaludis chaperonin (MmCpn) (UniProt Q6LX38); assay: High-Throughput Screening for Modulators of Cytosolic Chaperonin Activity: MmCpn Primary Screen (AID 488978);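 further: 50 nM MmCpn enzyme hydrolysing 30 µM ATP at 37 °C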
Procedure, shortened: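 MmCpn (50 nM final) was preincubated with compound 5 min at RT, then 30 uM ATP (final) was added and the reaction ran 10 min at 37C. ADP produced was detected by Transcreener HTRF (ex 320 nm; em 590/665 nm).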

[7] = biological target: Transient receptor potential cation channel subfamily V member 1 (Homo sapiens) (UniProt Q8NER1); assay: HTS Assay for Compounds that Act as Enhancers of the Vanilloid Receptor 1 (AID 488979)
Procedure, shortened: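 TRPV1 cells loaded with Fluo-8 calcium dye; compound added and Ca2+ signal (ex 480/em 520 nm) followed 3 min, then capsaicin at EC20 added and read 2 more min to detect enhancement.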

[8] = biological target: Thyrotropin receptor (Homo sapiens) (UniProt P16473); assay: qHTS Assay for Antagonists of the Thyroid Stimulating Hormone Receptor (AID 488980); further: series mostly up to about 58 µM
Procedure, shortened: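 HEK293 cells transfected with human TSHR, suspended in HEPES-buffered HBSS with 70 uM RO 20-1724, were treated with compounds plus TSH at EC80 (4 nM final). cAMP was measured by competitive HTRF (cryptate anti-cAMP antibody, cAMP-d2 acceptor).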

[9] = biological target: D(1A) dopamine receptor (Homo sapiens) (UniProt P21728); assay: HTS Assay for Allosteric Agonists of the Human D1 Dopamine Receptor: Primary Screen for Agonists (AID 488981)
Procedure, shortened: (§1)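 Tetracycline-induced HEK293 Trex D1 cells with forced coupling to calcium, loaded with no-wash calcium dye; kinetic fluorescence read 180 s after compound addition for agonism, then a further 180 s after an EC20 dopamine challenge for potentiation.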

[10] = biological target: D(1A) dopamine receptor (Homo sapiens) (UniProt P21728); assay: HTS Assay for Allosteric Agonists of the Human D1 Dopamine Receptor: Primary Screen for Antagonists (AID 488983);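 further: calcium flux response to an EC80 dopamine challenge measured with no-wash dye; nearly all actives have a fitted effect of over 65% in size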; further: potency means the concentration at half of the fitted maximal effect
Procedure, shortened: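 Kinetic fluorescence at 1 cycle/sec tracked intracellular calcium in force-coupled, tetracycline-inducible HEK293 T-REx D1 cells. Loss of response to an EC80 dopamine dose, given 180 s after compound, marked antagonists.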

[11] = biological target: ATP-dependent 6-phosphofructokinase (Trypanosoma brucei brucei) (UniProt O15648); assay: qHTS Assay to Find Inhibitors of T. brucei phosphofructokinase: hit validation (AID 492961);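 further: luminescence reports ADP formed as PFK phosphorylates fructose-6-phosphate with ATP; series mostly up to about 51 µM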
Procedure, shortened: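 Inhibition of parasite PFK is measured as reduced ADP formation, quantified via luciferase after ATP depletion. Assay used 0.1 mM ATP, 0.5 mM F6P, 1.25 nM enzyme, 45 min incubation.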

[12] = Validation screen for small molecules that induce genotoxicity in human embryonic kidney (HEK293T) cells expressing luciferase-tagged ELG1 (AID 493106)
Procedure, shortened: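 Cells were dispensed at 2,000 per well, then 23 nL compound or DMSO was pinned in. After 16 hr at 37 °C and 5% CO2, ONE-Glo reagent was added. Luciferase activity was measured following 30 min at room temperature.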

[13] = biological target: ATPase family AAA domain-containing protein 5 (Homo sapiens) (UniProt Q96QE3); assay: Validation screen for small molecules that inhibit ELG1-dependent DNA repair in human embryonic kidney (HEK293T) cells expressing luciferase-tagged ELG1 (AID 493107); further: nearly all actives have a fitted effect of over 70% in size; further: potency means the concentration at half of the fitted maximal effect
Procedure, shortened: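 Cells are dispensed in 1536-well format, then 5-fluorouridine and compound are pinned in. After a 16 hr incubation at 37 °C and 5% CO2, ONE-Glo is added and luciferase measured on a CCD imager.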

[14] = biological target: Thyrotropin-releasing hormone receptor (Homo sapiens) (UniProt P34981); assay: qHTS for Small Molecule Agonists and Allosteric Enhancers of Human TRH Receptor: Validation Screen for Agonists (AID 493127;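 active means calcium activation more than 3 SD above the typical response in the agonist read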;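 further: intracellular calcium rise by fluo-8 fluorescence before TRH EC20 addition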); conditions: TRH receptor agonist cell assay; at 2 µM; stronger effect = higher value
Procedure, shortened: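 Compounds are added by online pintool to dye-loaded TRHR cells while fluorescence is recorded every second. A rise in calcium signal during the agonist read marks activation; a later 10 nM TRH addition (EC20) serves the separate enhancer mode.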

[15] = Nrf2 qHTS screen for inhibitors: Validation (AID 493153; active means well fitted inhibition curve with a large enough effect in the main read-out, with a control signal flat, not every such curve was filed as active); conditions: Potency: luciferase luminescence; viability change: measured here: cytotoxicity max response
Procedure, shortened: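 A549 ARE_Fluc, 5% FBS OPTI-MEM; cpd titration, 18-24 h, 37°C/5% CO2. Read 1: CellTiter-Fluor (Ex 405/Em 525), cytotox. Read 2: luciferase lum, Nrf2 activity.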

[16] = qHTS for Inhibitors of Cell Surface uPA Generation: Validation Assay (AID 493164);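 further: RAW 264.7 macrophage cells exposed to compound for 18 h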
Procedure, shortened: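 ATP-Lite luminescence read-out: ATP remains high when uPA activity-dependent LF translocation into the cytoplasm is blocked. RAW 264.7 cells, 18 h compound exposure at 37 C; 7-point titration, 2.45 nM to 38.3 uM final.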

[17] = Validation screen for small molecules that induce DNA re-replication in SW480 colon adenocarcinoma cells (AID 504364)
Procedure, shortened: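 Image-based qHTS: compounds were incubated with SW480 cells for 48 hr, nuclei stained with Hoechst, and per-nucleus fluorescence intensity scanned to flag cells with excess DNA content.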

[18] = biological target: D(1A) dopamine receptor (Homo sapiens) (UniProt P21728); assay: HTS Assay for Allosteric Agonists of the Human D1 Dopamine Receptor: Primary Screen for Potentiators (AID 488982)
Procedure, shortened: as §1

[19] = biological target: Galactokinase (Homo sapiens) (UniProt P51570); assay: qHTS Validation Assay for Inhibitors of Human Galactokinase (GALK) (AID 493189)
Procedure, shortened: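 GALK (5 nM) with 35 uM ATP and 100 uM galactose in HEPES pH8.0, MgCl2, NaCl, DTT, BSA; 1 h at room temperature. Residual ATP read by Kinase-Glo Plus luminescence after 10 min.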

Sequence of Thioredoxin reductase 1, cytoplasmic (Rattus norvegicus) (O89049 whole entry, looked up): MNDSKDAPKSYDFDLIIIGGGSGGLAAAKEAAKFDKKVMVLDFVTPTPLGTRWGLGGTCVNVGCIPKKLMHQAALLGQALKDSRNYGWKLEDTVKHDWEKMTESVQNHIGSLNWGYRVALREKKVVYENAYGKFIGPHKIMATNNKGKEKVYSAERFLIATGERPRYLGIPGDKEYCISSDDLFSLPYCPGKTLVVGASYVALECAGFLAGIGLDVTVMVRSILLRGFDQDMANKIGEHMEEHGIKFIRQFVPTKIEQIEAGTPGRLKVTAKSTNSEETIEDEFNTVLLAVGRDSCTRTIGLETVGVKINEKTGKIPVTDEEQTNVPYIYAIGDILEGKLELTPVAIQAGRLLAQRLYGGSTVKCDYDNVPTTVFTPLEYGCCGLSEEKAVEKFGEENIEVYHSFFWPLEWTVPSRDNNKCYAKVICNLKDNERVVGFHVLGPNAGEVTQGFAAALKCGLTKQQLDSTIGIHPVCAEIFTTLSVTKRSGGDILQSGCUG
Sequence of ATPase family AAA domain-containing protein 5 (Homo sapiens) (Q96QE3 whole entry, looked up, the tested form may be a part): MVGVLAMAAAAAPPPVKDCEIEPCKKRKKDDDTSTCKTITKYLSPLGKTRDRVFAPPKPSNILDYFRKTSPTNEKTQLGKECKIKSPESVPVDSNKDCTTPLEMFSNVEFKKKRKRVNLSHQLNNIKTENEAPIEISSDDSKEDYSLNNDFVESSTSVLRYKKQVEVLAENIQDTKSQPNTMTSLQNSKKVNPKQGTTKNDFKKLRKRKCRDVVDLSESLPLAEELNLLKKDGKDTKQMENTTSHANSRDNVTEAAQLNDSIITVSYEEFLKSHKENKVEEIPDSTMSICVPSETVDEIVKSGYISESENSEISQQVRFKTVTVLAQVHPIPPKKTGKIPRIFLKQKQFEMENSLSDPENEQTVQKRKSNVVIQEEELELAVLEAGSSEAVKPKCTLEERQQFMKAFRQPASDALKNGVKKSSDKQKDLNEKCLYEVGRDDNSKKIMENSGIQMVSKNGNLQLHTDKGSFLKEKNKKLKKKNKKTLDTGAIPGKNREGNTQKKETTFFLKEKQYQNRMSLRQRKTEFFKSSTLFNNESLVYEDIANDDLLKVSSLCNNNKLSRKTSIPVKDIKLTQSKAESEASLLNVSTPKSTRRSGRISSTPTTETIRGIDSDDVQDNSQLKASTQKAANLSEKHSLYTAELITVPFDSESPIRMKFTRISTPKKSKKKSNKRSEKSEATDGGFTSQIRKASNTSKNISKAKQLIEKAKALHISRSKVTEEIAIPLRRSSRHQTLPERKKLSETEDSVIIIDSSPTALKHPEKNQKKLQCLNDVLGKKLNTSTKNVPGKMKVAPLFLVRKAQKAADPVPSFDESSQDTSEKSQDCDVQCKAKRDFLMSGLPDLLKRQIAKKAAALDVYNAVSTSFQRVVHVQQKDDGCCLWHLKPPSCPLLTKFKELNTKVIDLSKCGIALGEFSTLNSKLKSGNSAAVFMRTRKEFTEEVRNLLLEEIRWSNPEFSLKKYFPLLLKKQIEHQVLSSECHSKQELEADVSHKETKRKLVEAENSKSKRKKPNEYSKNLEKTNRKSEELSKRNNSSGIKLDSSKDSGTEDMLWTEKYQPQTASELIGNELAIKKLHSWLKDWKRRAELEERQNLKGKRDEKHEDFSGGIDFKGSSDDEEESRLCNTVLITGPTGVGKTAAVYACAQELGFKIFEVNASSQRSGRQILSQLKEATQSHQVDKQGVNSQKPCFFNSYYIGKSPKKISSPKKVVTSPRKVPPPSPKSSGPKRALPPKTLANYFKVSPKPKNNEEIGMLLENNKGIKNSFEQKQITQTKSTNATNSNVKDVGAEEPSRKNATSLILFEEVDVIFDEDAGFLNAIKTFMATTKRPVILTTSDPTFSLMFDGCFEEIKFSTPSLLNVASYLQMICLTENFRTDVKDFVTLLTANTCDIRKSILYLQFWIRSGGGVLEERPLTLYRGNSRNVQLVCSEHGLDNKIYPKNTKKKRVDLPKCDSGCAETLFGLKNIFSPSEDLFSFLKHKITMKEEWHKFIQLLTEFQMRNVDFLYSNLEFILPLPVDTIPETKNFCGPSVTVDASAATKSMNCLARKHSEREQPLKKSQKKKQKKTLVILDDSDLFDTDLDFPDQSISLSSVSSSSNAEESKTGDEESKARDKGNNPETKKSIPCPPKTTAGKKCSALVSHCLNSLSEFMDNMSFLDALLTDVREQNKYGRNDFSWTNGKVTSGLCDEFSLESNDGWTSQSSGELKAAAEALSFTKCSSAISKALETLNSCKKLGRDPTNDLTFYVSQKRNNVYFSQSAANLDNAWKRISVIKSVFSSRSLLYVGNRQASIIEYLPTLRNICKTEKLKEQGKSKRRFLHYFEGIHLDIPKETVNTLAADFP
Sequence of Galactokinase (Homo sapiens) (P51570 whole entry, looked up): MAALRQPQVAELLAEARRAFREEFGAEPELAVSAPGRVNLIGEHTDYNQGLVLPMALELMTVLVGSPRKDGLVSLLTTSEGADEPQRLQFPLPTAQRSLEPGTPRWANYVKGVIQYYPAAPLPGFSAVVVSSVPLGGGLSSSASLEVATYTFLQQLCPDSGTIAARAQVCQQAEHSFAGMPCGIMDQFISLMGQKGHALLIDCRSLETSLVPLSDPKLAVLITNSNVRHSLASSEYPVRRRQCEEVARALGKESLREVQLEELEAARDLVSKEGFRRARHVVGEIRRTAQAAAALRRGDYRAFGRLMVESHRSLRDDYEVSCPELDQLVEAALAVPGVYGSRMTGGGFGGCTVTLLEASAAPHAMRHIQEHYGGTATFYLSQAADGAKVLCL
Sequence of Transient receptor potential cation channel subfamily V member 1 (Homo sapiens) (Q8NER1 whole entry, looked up): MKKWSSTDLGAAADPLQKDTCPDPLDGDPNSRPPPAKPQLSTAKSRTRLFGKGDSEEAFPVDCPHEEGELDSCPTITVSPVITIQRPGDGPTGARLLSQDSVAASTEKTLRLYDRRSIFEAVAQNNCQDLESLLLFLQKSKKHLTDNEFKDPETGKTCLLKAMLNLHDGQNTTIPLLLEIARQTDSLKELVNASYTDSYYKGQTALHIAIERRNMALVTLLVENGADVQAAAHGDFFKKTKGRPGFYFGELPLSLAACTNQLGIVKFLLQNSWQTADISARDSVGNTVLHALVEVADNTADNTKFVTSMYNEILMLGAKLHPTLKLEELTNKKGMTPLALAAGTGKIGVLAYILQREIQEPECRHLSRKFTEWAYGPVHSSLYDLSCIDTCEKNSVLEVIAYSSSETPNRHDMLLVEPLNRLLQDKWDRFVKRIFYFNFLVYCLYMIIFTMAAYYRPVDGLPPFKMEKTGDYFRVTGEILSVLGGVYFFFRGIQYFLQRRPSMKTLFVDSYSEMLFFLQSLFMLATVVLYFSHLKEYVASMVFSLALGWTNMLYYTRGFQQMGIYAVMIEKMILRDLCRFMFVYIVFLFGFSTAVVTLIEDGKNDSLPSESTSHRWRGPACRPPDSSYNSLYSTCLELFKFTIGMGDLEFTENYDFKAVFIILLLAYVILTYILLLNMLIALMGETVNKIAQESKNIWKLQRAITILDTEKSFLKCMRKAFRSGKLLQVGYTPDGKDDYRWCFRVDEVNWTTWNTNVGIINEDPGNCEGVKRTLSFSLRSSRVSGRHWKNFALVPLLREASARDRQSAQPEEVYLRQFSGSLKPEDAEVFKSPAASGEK
Sequence of M-phase phosphoprotein 8 (Homo sapiens) (Q99549 whole entry, looked up): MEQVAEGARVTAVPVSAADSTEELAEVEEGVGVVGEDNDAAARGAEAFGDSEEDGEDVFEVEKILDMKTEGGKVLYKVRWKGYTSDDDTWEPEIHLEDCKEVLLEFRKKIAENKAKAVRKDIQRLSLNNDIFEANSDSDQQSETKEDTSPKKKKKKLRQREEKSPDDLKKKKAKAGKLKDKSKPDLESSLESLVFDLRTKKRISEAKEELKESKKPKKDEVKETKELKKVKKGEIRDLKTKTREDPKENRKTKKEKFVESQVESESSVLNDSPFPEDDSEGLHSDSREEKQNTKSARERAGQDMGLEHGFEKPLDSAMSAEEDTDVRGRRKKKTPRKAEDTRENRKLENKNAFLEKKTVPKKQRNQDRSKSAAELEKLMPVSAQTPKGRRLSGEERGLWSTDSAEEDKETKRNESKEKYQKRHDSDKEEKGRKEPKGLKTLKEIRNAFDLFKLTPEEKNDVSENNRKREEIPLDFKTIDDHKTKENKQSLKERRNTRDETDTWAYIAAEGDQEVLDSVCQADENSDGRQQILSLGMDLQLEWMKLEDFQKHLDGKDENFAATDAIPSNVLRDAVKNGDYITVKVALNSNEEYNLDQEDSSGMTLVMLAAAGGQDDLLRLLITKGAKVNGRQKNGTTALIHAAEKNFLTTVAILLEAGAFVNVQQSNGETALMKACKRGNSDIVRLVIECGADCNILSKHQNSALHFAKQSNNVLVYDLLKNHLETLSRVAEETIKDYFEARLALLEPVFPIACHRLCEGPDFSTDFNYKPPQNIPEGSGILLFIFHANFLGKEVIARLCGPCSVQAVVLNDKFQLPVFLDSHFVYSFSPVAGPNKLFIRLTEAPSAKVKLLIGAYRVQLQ
Sequence of Flap endonuclease 1 (Homo sapiens) (P39748 whole entry, looked up): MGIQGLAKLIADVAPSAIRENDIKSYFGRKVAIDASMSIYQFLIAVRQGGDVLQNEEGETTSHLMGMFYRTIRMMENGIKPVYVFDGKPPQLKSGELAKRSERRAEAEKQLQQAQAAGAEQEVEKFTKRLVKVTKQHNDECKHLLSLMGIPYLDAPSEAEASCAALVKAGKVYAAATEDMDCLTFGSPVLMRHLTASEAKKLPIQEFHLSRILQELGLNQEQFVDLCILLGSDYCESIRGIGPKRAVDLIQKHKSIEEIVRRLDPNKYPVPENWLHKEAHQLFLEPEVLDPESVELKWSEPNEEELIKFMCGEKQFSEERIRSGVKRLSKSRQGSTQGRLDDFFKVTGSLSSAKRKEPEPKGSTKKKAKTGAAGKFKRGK
Sequence of Chromobox protein homolog 1 (Homo sapiens) (P83916 whole entry, looked up): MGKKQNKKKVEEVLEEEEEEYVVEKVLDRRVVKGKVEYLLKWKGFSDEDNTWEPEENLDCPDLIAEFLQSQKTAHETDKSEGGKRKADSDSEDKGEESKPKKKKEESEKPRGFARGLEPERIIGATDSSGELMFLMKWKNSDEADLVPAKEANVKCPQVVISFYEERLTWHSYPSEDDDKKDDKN

| Structure (SMILES) | outcome [1] | Potency [2] | Potency [3] | Potency [4] | Potency [5] | outcome [6] | outcome [7] | outcome [8] | Potency [9] | Potency [10] | Potency [11] | Potency [12] | Potency [13] | activation [14] | Potency [15] | viability change [15] | outcome [16] | Potency [17] | Potency [18] | outcome [19] |
| --- | --- | --- | --- | --- | --- | --- | --- | --- | --- | --- | --- | --- | --- | --- | --- | --- | --- | --- | --- | --- |
| C[N+]1(C)C2CCC1CC(OC(=O)c1c[nH]c3ccccc13)C2 (stereo unspecified) | inactive | inactive | inactive | inactive and 8.44 µM (active) | inactive | inactive | inactive | inactive | inactive | inactive | inactive | inactive | inactive | 0.188% (inactive) | inactive | 2.15% | inactive |  |  |  |
| CC(=O)OCC1=C(C(=O)O)N2C(=O)[C@@H](NC(=O)CCC[C@@H](N)C(=O)O)[C@H]2SC1 | inactive | inactive | inactive | inactive |  | inactive |  |  | inactive | inactive |  | inactive |  |  |  |  | inactive |  |  |  |
| CN1CCc2cc(O)cc3c2[C@H]1Cc1ccc(O)c(O)c1-3 | inactive | 13.4 µM (active) | 3.77 µM (active) |  | 1.34 µM (active) | inactive |  |  | inactive | 3.16 µM (active) |  | inactive | 20.6 µM (active) |  |  |  | inactive |  |  |  |
| NCCCP(=O)(O)O | inactive | inactive | inactive | inactive |  | inactive | inactive | inactive | inactive | inactive |  | inactive | inactive | 0.562% (inactive) | inactive | 0.331% | inactive | inactive |  |  |
| CP(=O)(O)C1=CCNCC1 | inactive | inactive | inactive |  | inactive | inactive | inactive | inactive | inactive | inactive |  | inactive | inactive |  |  |  | inactive | inactive | inactive | inactive |
| CCNC(=O)[C@H]1O[C@@H](n2cnc3c(N)ncnc32)[C@H](O)[C@@H]1O | inactive | inactive | inactive | inactive |  | inactive |  |  | inactive | inactive |  |  | inactive |  |  |  | inactive |  | inactive |  |
| C[Se]C[C@H](N)C(=O)O | inactive | inactive | inactive | inactive | inactive | inactive | inactive | inactive | inactive | inactive |  | inactive |  | 0.188% (inactive) |  |  | inactive | inactive | inactive | inactive |
| CC(C)NP(=O)(NC(C)C)OP(=O)(NC(C)C)NC(C)C | inactive | inactive | inactive | inactive | inactive | inactive | inactive | inactive | inactive | inactive |  | inactive |  | -2.75% (inactive) | inactive | 0.686% | inactive |  | inactive | inactive |
| C=CCN1CC[C@]23c4c5ccc(O)c4O[C@H]2/C(=N/NC(=O)c2ccccc2)CC[C@@]3(O)[C@H]1C5 | inactive | inactive |  | inactive | inactive | inactive | inactive | inactive | inactive | inactive |  | inactive |  | 1.44% (inactive) | inactive | 7.77% | inactive | inactive | inactive |  |
